PubChem BioAssay (NCI)
About 79,000 compounds went through this panel and 15% of them were active in at least one assay; those are over-represented in the sample as a whole. Values without a mark were called inactive. Rule as the data show it: active = growth inhibition above about 70%; inactive = the rest.

test: NCI Yeast Anticancer Drug Screen. Data for the cln2 rad14 strain (AID 165);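 also: 0% = growth equal to vehicle treated cultures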; conditions: S. cerevisiae cln2 rad14 strain, at 50.0 µM, stronger effect = higher value
Method in brief: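 cln2 rad14 yeast strain; compound exposure; growth inhibition read vs vehicle controls.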

SMILES | growth inhibition [%]
CC(=O)O[C@H]1CC[C@@]2(C)[C@@H](CC[C@@H]3[C@@H]2CC(=O)[C@]2(C)[C@@H]4[C@H](C[C@@H]32)O[C@]2(CC[C@@H](C)CO2)[C@H]4C)C1 | -13.2
CCCCN(CCCC)CCCNC(=S)Nc1ccccc1 | -7.25
C/C(=C\c1ccccc1)C(O)C(=O)c1nc2ccc(Cl)cc2[nH]c1=O (stereo not given) | 26
CC(c1ccccc1)C(C)(C)O (stereo not given) | 20.3
O=[N+]([O-])c1ccc(Oc2ccc(Cl)cc2)cc1 | 2.1
Cc1cc2c(cc1[N+](=O)[O-])OCCO2 | -15.5
O=C(O)c1c(F)c(F)c(-c2c(F)c(F)c(C(=O)O)c(C(=O)O)c2F)c(F)c1C(=O)O | 7.05
CCOC(=O)NC(=O)c1cn(CCN2CCN(C(=O)NCCCCCCNC(=O)N3CCN(CCn4cc(C(=O)NC(=O)OCC)c(=O)[nH]c4=O)CC3)CC2)c(=O)[nH]c1=O | -18.6
CCCCCCCCC(=O)c1c(OC)oc(C=O)cc1=O | 26.2
CCOC(CN(Cc1ccccc1)CC(OCC)OCC)OCC | 5.85
CCOC(CNCCC(=O)OC)OCC | -8
Cc1cc(C)cc(N=Nc2c(N)nc(N)[nH]c2=O)c1 | -11.2
O=C(N/N=C/c1ccc(Cl)cc1Cl)c1cccc([N+](=O)[O-])c1 | -6.95
OCCCCC(c1ccc(O)cc1)c1ccc(O)cc1 | 25.1
O=C(O)CC(c1ccccc1)C(CC(=O)O)c1ccccc1.[NH-]C1CCCCC1[NH-].[Pt+2] (stereo not given) | -5.55
